Measurements from PubChem BioAssay (Tox21).
Results filed as inconclusive are left out. Values without a mark were called inactive. The source made the active and inactive calls. Calls follow the shape of the dose curve; as a rule, active = well fitted inhibition curve with a large enough effect in the repeat runs; inconclusive = weak or mixed curves; inactive = flat fitted curve, though single readings scatter.

target: Luciferin 4-monooxygenase (Photinus pyralis) (UniProt P08659); experiment: qHTS assay to identify small molecule inhibitors of firefly luciferase (AID 1224835); also: nearly all actives have a fitted effect of over 25% in size; settings: purified P. pyralis luciferase, luminescence inhibition; series mostly up to 115 µM; activity change, negative = inhibition: at the top concentration
From the text: U.S. Tox21 Program National Center for Advancing Translational Sciences [NCATS] NIH Chemical Genomics Center [NCGC] U.S. Environmental Protection Agency [EPA] National Institutes of Environmental Health Sciences [NIEHS] National Toxicology Program [NTP] U.S. Food and Drug Administration [FDA] Tox21 Assay Overview: Firefly (Photinus pyralis) luciferase is one of the most commonly used transcriptional reporters. Firefly luciferase reporter-gene assays are generally considered one of the most sensitive assay types (Wood, 1995; Wood, 1998). However, it was initially observed, in 1991, by Thompson et al., that compounds that resemble the substrates of firefly luciferase (FLuc) can act as competitive inhibitors of the enzyme, and that these compounds, upon interaction with luciferase in the cell, can actually stabilize the protein and increase its half-life. Previous profiling work by other groups to determine the prevalence of compounds that affect FLuc enzymatic activity (PubChem AID 411) identified that ~3% of the MLSMR library (then at ~72K) inhibited FLuc. […] Thus the Tox21 10K library is profiled for activity against FLuc using a biochemical assay of purified FLuc and KM concentrations of FLuc substrates (D-luciferin and ATP).
These assay plates were then treated with 23nL of compound or DMSO using a Kalypsys pin tool, which allows for delivery of a 6-point interplate titration of each compound to the assay plate (quantitative HTS.) 1 uL of firefly luciferase mix (containing 50 mM Tris acetate, pH 7.6, 0.04 uM P. pyralis luciferase, 0.01% Tween, 0.05% BSA and dH2O) was then delivered by FRD to each well. Luciferase activity was then measured using a ViewLux CCD imager.
% is scaled to controls: 0 for no effect and ±100 for the full control effect; potency is read from the fitted curve at half-maximal effect.

Sequence of Luciferin 4-monooxygenase (Photinus pyralis) (P08659 whole entry, looked up): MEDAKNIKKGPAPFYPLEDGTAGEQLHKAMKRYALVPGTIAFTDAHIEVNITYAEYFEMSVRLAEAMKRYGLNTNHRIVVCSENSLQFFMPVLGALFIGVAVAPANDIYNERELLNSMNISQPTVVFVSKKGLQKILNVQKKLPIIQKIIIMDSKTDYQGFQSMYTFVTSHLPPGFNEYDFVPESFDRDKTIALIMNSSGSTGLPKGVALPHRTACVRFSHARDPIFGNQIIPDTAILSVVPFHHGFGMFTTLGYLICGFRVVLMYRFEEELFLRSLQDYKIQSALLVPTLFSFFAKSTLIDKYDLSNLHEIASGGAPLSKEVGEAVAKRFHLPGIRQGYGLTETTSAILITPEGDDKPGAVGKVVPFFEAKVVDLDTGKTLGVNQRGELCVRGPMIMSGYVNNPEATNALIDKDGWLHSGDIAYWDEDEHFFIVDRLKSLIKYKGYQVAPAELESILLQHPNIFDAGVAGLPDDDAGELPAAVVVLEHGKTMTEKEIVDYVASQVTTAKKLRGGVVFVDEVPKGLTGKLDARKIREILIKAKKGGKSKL

SMILES	activity change, negative = inhibition	Potency
CC(C)(C)Cl	6.47%	
CCN(CC)CCOC(=O)C(Cc1cccc2ccccc12)CC1CCCO1 (stereo not given)	-1.27% [at 52.9 µM]	
CCC(CC)Nc1ccc(C)c(C)c1	-6.19%	
CC1(c2ccccc2)OC(C(=O)O)=CC1=O (stereo not given)	0.022% [at 52.9 µM]	
CCCCNc1ccc(C(=O)OCCOCCOCCOCCOCCOCCOCCOCCOCCOC)cc1	-21.6% [at 52.9 µM]	
CCNc1cc(O)ccc1C	-4.12%	
COc1ccc(-c2nc3ccc(C4=NNC(=O)CC4C)cc3[nH]2)cc1 (stereo not given)		8.71 µM (active)
CC1CCC(=O)C1=O (stereo not given)	1.87%	
O=C1[C@H]2CCCC[C@H]2C(=O)N1CCCCN1CCN(c2nsc3ccccc23)CC1	0.519% [at 52.9 µM]	
Nc1c(CC(=O)O)cccc1C(=O)c1ccc(Br)cc1	-0.562% [at 52.9 µM]	
CN1C[C@H]2c3ccccc3Oc3ccc(Cl)cc3[C@@H]2C1	5.33% [at 52.9 µM]	
CCCCCCCC#N	3.59%	
O=C1c2ccccc2S(=O)(=O)N1CCCCN1CCN(c2ncccn2)CC1	-2.98% [at 52.9 µM]	
O=C1OC(=O)C2C3C=CC(C3)C12 (stereo not given)	0.719%	
CCCCOC(=O)CCCCCCCC(=O)OCCCC	-0.474%	
O=C(O)c1ccccc1Cl	-11.4%	
COc1ccc(S(=O)(=O)N2C(=O)[C@@](c3ccccc3OC)(N3C[C@H](O)C[C@H]3C(=O)N(C)C)c3cc(Cl)ccc32)c(OC)c1	6.77%	
CCO[Si](CCCCl)(OCC)OCC	4.27%	
Nc1ccc([N+](=O)[O-])c(C(F)(F)F)c1	-3.1% [at 52.9 µM]	
O=[N+]([O-])c1ccc2[nH]ncc2c1	1.48%	

SMILES	activity change, negative = inhibition	Potency
O=C(O)c1ccc(-n2nc(-c3ccccc3O)nc2-c2ccccc2O)cc1	1.07% [at 52.9 µM]	
Nc1ccc(S(=O)(=O)Nc2ccccc2)cc1	9.18% [at 52.9 µM]	
COc1cc2nc(N(C)CCCNC(=O)C3CCCO3)nc(N)c2cc1OC (stereo not given)	4.87% [at 52.9 µM]	
CN(Cc1ccc(C(C)(C)C)cc1)Cc1cccc2ccccc12	-0.465% [at 52.9 µM]	
CNC(=O)CN(CCN(CCN(CC(=O)[O-])CC(=O)NC)CC(=O)[O-])CC(=O)[O-].O.[Gd+3]	-1.7% [at 52.9 µM]	
CN(C)CCOC(c1ccccc1)c1ccc(Br)cc1 (stereo not given)	8.06% [at 52.9 µM]	
Nc1cc(C(=O)O)c(O)c(S(=O)(=O)O)c1	-6.86%	
CCCCCCCCCCCCCCCCOS(=O)(=O)O	4.72% [at 52.9 µM]	
OCCNCc1ccccc1	-8.09%	
Clc1ccc(Cn2c(CN3CCCC3)nc3ccccc32)cc1	5.95% [at 52.9 µM]	
CC(=O)c1cccc([N+](=O)[O-])c1	1.91%	
C#CCN(C)CCCOc1ccc(Cl)cc1Cl		15.5 µM (active)
CN1Cc2cc(C(=O)N3CCC(C4CCNCC4)CC3)ccc2NC(CC(=O)O)C1=O (stereo not given)	-0.746% [at 52.9 µM]	
C/C(=C(\CCOP(=O)(O)O)SC(=O)c1ccccc1)N(C=O)Cc1cnc(C)nc1N	0.277% [at 10.5 µM]	
C=CCOC(=O)CCC1CCCCC1	-6.27%	
COC(C)OC	0.0791%	
CC(C)OC(=O)C(C)N(C(=O)c1ccccc1)c1ccc(F)c(Cl)c1 (stereo not given)	0.815%	
NCCCN1CCOCC1	2.38%	
O=C(NCCO[N+](=O)[O-])c1cccnc1	3.35% [at 52.9 µM]	
OCc1cc(C(O)CNCCCCCCOCCCCc2ccccc2)ccc1O (stereo not given)	-10.4% [at 52.9 µM]	
